# Experimental data from the supplement of paper PMC3724861.
# This excerpt belongs to a sample that is enriched for hits. The true hit rate is not given.
# Test system: T1, Caupolican (Caup) homeodomain DNA-binding domain
# T1 sequence: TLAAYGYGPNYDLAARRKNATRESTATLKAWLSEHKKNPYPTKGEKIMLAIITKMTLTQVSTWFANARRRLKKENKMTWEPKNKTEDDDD
# Test: PBM E-score (8-mer, recovered from the published 9-mer minima) (E-score (dimensionless, -0.5 to 0.5)); Drosophila protein; higher = stronger relative binding preference, active = 0.31 or more
# Summary of the method: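 Caup's homeodomain DNA-binding domain (residues 214-303) was made by in vitro transcription and translation and applied at 100 nM to custom-designed protein binding microarrays. Each value is an enrichment score that gives relative binding preference for a short DNA word, with higher meaning stronger. The 8-mer values were recovered from published 9-mer scores, each of which was the minimum of its two constituent 8-mer scores. A cutoff of 0.31 marks candidate sites.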
row,Sequence,PBM E-score
1,GCCGTCCC,-0.25 (inactive)
2,AAGCCTGC,-0.156 (inactive)
3,CAGATGTA,0.247 (inactive)
4,CCGGAAAG,-0.15 (inactive)
5,GTATACAA,0.318 (active)
6,AAGGGCGC,-0.172 (inactive)
7,CCTTGTCC,0.171 (inactive)
8,CAGATGCG,-0.00655 (inactive)
9,GGCAGCTA,-0.136 (inactive)
10,GCAAGTCC,-0.0418 (inactive)
11,CGAATAGA,0.0132 (inactive)
12,ATATAACA,0.372 (active)
13,AAGGAATT,-0.0309 (inactive)
14,CCGCTTTA,-0.0283 (inactive)
15,CCTACACG,0.18 (inactive)
16,CGTTTGCC,-0.0961 (inactive)
17,GACAAGTC,0.236 (inactive)
18,CATGTTGC,0.279 (inactive)
19,CCCTTTCA,-0.126 (inactive)
20,AATGACAT,0.298 (inactive)
21,ACTTTCCT,-0.143 (inactive)
22,CACATGCG,0.023 (inactive)
23,ATCGTACC,-0.0488 (inactive)
24,AGTGACAA,0.255 (inactive)
25,ATGTTATC,0.351 (active)

row,Sequence,PBM E-score
1,ACGCTGTC,0.0456 (inactive)
2,TTCAACAA,0.299 (inactive)
3,CAGACGCC,-0.147 (inactive)
4,AGCCCATG,0.00842 (inactive)
5,ACAACATG,0.441 (active)
6,GTCTACAA,0.185 (inactive)
7,TAAACATA,≥ 0.367 (active)
8,CGTACTAG,0.107 (inactive)
9,GTGTTTTA,0.213 (inactive)
10,TAATTAAA,0.191 (inactive)
11,GTGATGAA,0.0845 (inactive)
12,CGTGTCAC,0.334 (active)
13,AAATCCAG,0.0354 (inactive)
14,CCAACAAC,0.178 (inactive)
15,TACACGTA,0.361 (active)
16,CTTGTCGA,0.303 (inactive)
17,GCACACAA,0.0665 (inactive)
18,TCTGTTCA,0.0822 (inactive)
19,CCGCAGCC,-0.25 (inactive)
20,ATGCAATA,0.197 (inactive)
21,AAATCTAA,0.0434 (inactive)
22,GACAAACA,0.312 (active)
23,GTGTACAA,0.396 (active)
24,CTCATGGA,0.0584 (inactive)
25,ACACGAAG,0.174 (inactive)

row,Sequence,PBM E-score
1,CCACATGC,0.0879 (inactive)
2,CCCCAGCG,-0.312 (inactive)
3,AATATACT,0.155 (inactive)
4,AGCATGGG,-0.0663 (inactive)
5,CTGTACAA,0.335 (active)
6,ACAAGCAG,0.229 (inactive)
7,TATACACA,0.289 (inactive)
8,GATTTTAC,0.156 (inactive)
9,AGCCGTTC,-0.195 (inactive)
10,TAGTGTCA,0.182 (inactive)
11,TAGCTCGA,-0.0721 (inactive)
12,CTGTATAA,0.186 (inactive)
13,CGGTCATA,-0.0654 (inactive)
14,AATTAAGG,0.0103 (inactive)
15,AGGTACAT,0.389 (active)
16,CTATTACC,0.0284 (inactive)
17,AGTCACAG,0.0714 (inactive)
18,ATGTATAG,0.276 (inactive)
19,AATCACTG,0.0918 (inactive)
20,AAAACAAC,0.214 (inactive)
21,AGGAAGGA,-0.0149 (inactive)
22,GCAGTCCC,-0.194 (inactive)
23,AGTGTATA,0.14 (inactive)
24,CGCAGGAA,-0.134 (inactive)
25,GGTGGCCA,-0.164 (inactive)

row,Sequence,PBM E-score
1,AAGAGTGC,0.0487 (inactive)
2,TTACATAA,0.339 (active)
3,GGACAAGA,0.264 (inactive)
4,ACATGTTC,0.455 (active)
5,AGCACATG,0.164 (inactive)
6,ATCGCTTG,-0.0165 (inactive)
7,TCCTGTAA,0.2 (inactive)
8,GATGTCAC,0.294 (inactive)
9,AGTGATAA,0.126 (inactive)
10,CATGTTCG,0.399 (active)
11,ATTCCTTA,0.0011 (inactive)
12,TAACAAGA,0.298 (inactive)
13,ACGTGTTC,0.279 (inactive)
14,GAAATGTC,0.114 (inactive)
15,AGTTGTAA,0.279 (inactive)
16,ATTAGGAA,0.0485 (inactive)
17,AATTAGAG,0.00042 (inactive)
18,CCCTGAGG,-0.185 (inactive)
19,AATGTAGA,0.139 (inactive)
20,AGCACATC,0.0585 (inactive)
21,TCTGTCAA,0.157 (inactive)
22,ATCCTCCG,-0.0647 (inactive)
23,TATTGAAA,0.117 (inactive)
24,TACACGGA,0.375 (active)
25,ACTACATC,0.33 (active)

row,Sequence,PBM E-score
1,AGAGCAAG,0.0346 (inactive)
2,ACGGCTTG,-0.133 (inactive)
3,CAAACATG,0.391 (active)
4,CACGTGTA,0.329 (active)
5,AACACATA,0.323 (active)
6,TCATGCAA,0.146 (inactive)
7,GATTGTCA,0.13 (inactive)
8,TAGCACAA,0.0785 (inactive)
9,AGTGTACG,0.152 (inactive)
10,GTTGTTAA,0.349 (active)
11,CATTGTAC,0.323 (active)
12,ACAAGCAC,0.246 (inactive)
13,GCAACACA,0.144 (inactive)
14,ACGCTGTG,0.0319 (inactive)
15,CAGAACAC,0.215 (inactive)
16,GGTATTGA,0.058 (inactive)
17,GGATACCC,-0.15 (inactive)
18,AGGAACAC,0.193 (inactive)
19,GCATGAAA,0.111 (inactive)
20,CTTGTTCA,0.33 (active)
21,CGTACAAC,0.31 (active)
22,AATATTTC,0.0671 (inactive)
23,CGCCTAAA,-0.117 (inactive)
24,AGTACAAA,0.26 (inactive)
25,AACTTCAT,0.108 (inactive)

row,Sequence,PBM E-score
1,ATATGTTG,0.324 (active)
2,CCAGACAC,0.05 (inactive)
3,GCCGTGTA,0.341 (active)
4,CGAACATA,0.343 (active)
5,CTTTAGTC,-0.0734 (inactive)
6,CATTAACA,0.234 (inactive)
7,CATACATA,0.286 (inactive)
8,GTCGTGTA,0.386 (active)
9,CCTGGCTA,-0.0965 (inactive)
10,GATGACAC,0.219 (inactive)
11,ATGTTCAA,0.327 (active)
12,ACTAGAGC,-0.0268 (inactive)
13,GAAGTACA,0.269 (inactive)
14,TCATGGCA,-0.0694 (inactive)
15,ACCATCAT,0.0686 (inactive)
16,AAGAGAAG,-0.0176 (inactive)
17,ATCGTGCA,0.127 (inactive)
18,ATGCTCGC,-0.0878 (inactive)
19,GTCATGTA,0.43 (active)
20,CGATCATC,0.0443 (inactive)
21,TACACGAA,0.371 (active)
22,ATGGGTCG,-0.0702 (inactive)
23,CTTGGTCA,-0.0643 (inactive)
24,GCCCAGCC,-0.262 (inactive)
25,AGACATAC,0.222 (inactive)

row,Sequence,PBM E-score
1,AGACCCCT,-0.143 (inactive)
2,CGCGTATA,-0.0122 (inactive)
3,ATTACAGC,0.128 (inactive)
4,ATGTCATA,0.4 (active)
5,AGACCCAA,-0.131 (inactive)
6,AAACGTTG,-0.0301 (inactive)
7,AACAACCC,0.247 (inactive)
8,TAACAACA,0.406 (active)
9,ACAGTTGC,0.0312 (inactive)
10,CACGTACA,0.261 (inactive)
11,ACAAACAT,0.368 (active)
12,GGACATGA,0.304 (inactive)
13,CCCATGGA,0.021 (inactive)
14,AAAACACT,0.0862 (inactive)
15,AGCACACG,0.042 (inactive)
16,TAAATATA,0.187 (inactive)
17,CACGCACA,0.0915 (inactive)
18,GTGGCTTA,-0.0913 (inactive)
19,AACATACG,0.28 (inactive)
20,GCCGCCCA,-0.275 (inactive)
21,AACACAAA,0.207 (inactive)
22,ATGTTCAG,0.295 (inactive)
23,ATTGTACA,0.417 (active)
24,GATGCCCA,-0.0463 (inactive)
25,CTTACAAC,0.333 (active)

row,Sequence,PBM E-score
1,AAACACGT,0.312 (active)
2,AAAATTTC,-0.0281 (inactive)
3,GTCTTGTA,0.352 (active)
4,TCTTGTAA,0.371 (active)
5,CATGACAA,0.283 (inactive)
6,ATTAGCGG,-0.0813 (inactive)
7,AAACACTA,0.193 (inactive)
8,GACACGGA,0.286 (inactive)
9,ACTTTTCG,0.0288 (inactive)
10,ACAATGTC,0.316 (active)
11,CGGCCTAC,-0.0509 (inactive)
12,CATACATC,0.251 (inactive)
13,ATGTCGTG,0.316 (active)
14,ACGGGTTC,-0.0477 (inactive)
15,CTGCTAGC,-0.102 (inactive)
16,CAATTACG,0.0582 (inactive)
17,ACCATGAC,0.0507 (inactive)
18,AAGTTATA,0.163 (inactive)
19,GGGATTCA,-0.0518 (inactive)
20,AAGTGGCT,-0.132 (inactive)
21,TCGTCAGA,-0.0168 (inactive)
22,ACCGTGGA,-0.107 (inactive)
23,AACCACAC,0.0803 (inactive)
24,GCACTACA,0.176 (inactive)
25,ACAGTTCA,0.0978 (inactive)

row,Sequence,PBM E-score
1,CAGCCTCC,-0.292 (inactive)
2,ACGTTCGG,-0.177 (inactive)
3,ATTGCCAG,-0.0611 (inactive)
4,ACAAGTAG,0.351 (active)
5,AGCCATTC,-0.0817 (inactive)
6,AACAACAA,0.394 (active)
7,AATTACTA,0.179 (inactive)
8,CAGAGCGG,-0.155 (inactive)
9,CGATAACA,0.244 (inactive)
10,AGATCATC,0.12 (inactive)
11,ATGTACTA,0.398 (active)
12,CAAGACTA,0.107 (inactive)
13,CATGACGC,0.032 (inactive)
14,ACATGACT,0.374 (active)
15,GGACACAA,0.204 (inactive)
16,ATGTTGTC,0.424 (active)
17,GAACACCA,0.195 (inactive)
18,GAGAATCA,-0.0157 (inactive)
19,ACCCATCC,-0.0713 (inactive)
20,CTTGCGCA,-0.0025 (inactive)
21,GAAAGCAC,0.0573 (inactive)
22,CCATGCTA,0.102 (inactive)
23,GACATATC,0.256 (inactive)
24,ATCGTTCG,0.0642 (inactive)
25,GAACATCC,0.295 (inactive)
